Where “and” joins values, the source holds several entries; their conditions need not be identical. Equal values may be shown once. Records with an inconclusive call do not appear. Some structures have more than one record in an assay (separate samples or runs), and their calls can disagree. Calls of active or inactive are those of the source. Rule for the calls: active = hit-call score of the fitted dose curve at least 0.9, where 1 is the maximum; inconclusive = response in the unintended direction; inactive = score below 0.9.
How the values were obtained:
[1] = target: Luciferin 4-monooxygenase (Photinus pyralis) (UniProt P08659); test: CCTE_Simmons_QuantiLum_inhib_2: CCTE's Firefly Luciferase Inhibition Assay, Simmons Lab (AID 2283767);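 for AC50: potency for inhibitors that lower luciferase luminescence relative to DMSO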
Chain of Luciferin 4-monooxygenase (Photinus pyralis) (P08659 whole entry, looked up): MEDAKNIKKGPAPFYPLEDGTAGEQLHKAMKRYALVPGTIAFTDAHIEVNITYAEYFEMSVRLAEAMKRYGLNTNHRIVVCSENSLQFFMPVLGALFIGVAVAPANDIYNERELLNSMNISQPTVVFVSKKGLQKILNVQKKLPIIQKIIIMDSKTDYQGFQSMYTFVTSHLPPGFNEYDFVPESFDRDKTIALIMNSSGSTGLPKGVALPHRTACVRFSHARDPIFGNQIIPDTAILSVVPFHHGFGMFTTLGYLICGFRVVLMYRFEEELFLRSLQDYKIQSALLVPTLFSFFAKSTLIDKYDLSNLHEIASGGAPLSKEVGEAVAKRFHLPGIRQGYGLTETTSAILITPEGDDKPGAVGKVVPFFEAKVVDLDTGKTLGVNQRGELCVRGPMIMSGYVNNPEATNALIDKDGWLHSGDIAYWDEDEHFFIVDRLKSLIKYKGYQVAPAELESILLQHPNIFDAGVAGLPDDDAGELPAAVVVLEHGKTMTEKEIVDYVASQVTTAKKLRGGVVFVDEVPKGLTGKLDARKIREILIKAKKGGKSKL
Method in brief: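 First, 5 ng purified luciferase in phosphate buffer with BSA is dispensed per well. Next, test chemicals (5 nM to 87.5 uM final, 0.5% DMSO) are added and incubated 30 min at 37C in darkness. Finally, luciferin reagent is injected and luminescence read kinetically.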

[2] = ACEA_AR_agonist_AUC_viability: ACEA Biosciences xCELLigence Real-Time Cell Analysis on Androgen Receptor Agonism for Viability (AID 2283775);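 for AC50: viability read 80 hours after compound addition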
Method in brief: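 22Rv1 cells; impedance growth kinetics; 8-pt 1:4 dilutions from 100 uM top final, ≤0.5% DMSO; n = 2; 80 h read; AUC viability, loss-of-signal vs DMSO.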

[3] = ACEA_ER_AUC_viability: ACEA Biosciences xCELLigence Real-Time Cell Analysis on Estrogen Receptor Agonism for Viability (AID 2283782);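 note: hit means loss of impedance signal meaning reduced cell growth or viability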
Method in brief: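 Continuous-exposure impedance cell analysis uses T-47D cells in charcoal-stripped serum, eight 1:4 dilutions topping at 100 uM final, biological duplicate. Area under the growth curve at 80 h is fitted against DMSO baseline.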

[4] = STM_H9_NormalizedViability: Cytotoxicity Assessment at 120 hours in the Stemina devTOX quickPredict H9 human embryonic stem cell (hESC)-based Assay (AID 2283784)
Method in brief: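 Viability of the cell layer was taken from live-cell protease cleavage of a fluorogenic substrate after compound exposure of undifferentiated H9 stem cells, with replenishment each 24h. Fluorescence was normalized to vehicle (0.1% DMSO).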

[5] = ACEA_AR_antagonist_AUC_viability: ACEA Biosciences xCELLigence Real-Time Cell Analysis on Androgen Receptor Antagonism for Viability (AID 2283776);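 note: 22Rv1 human prostate cancer cells growing on impedance electrode plates; area under impedance growth curve at 80 h after dosing as viability; hits lower the growth signal relative to DMSO meaning cytotoxicity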
Method in brief: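 22Rv1 prostate cells, continuous dosing up to 100 uM final (0.5% DMSO max), duplicate plates. Growth measured by impedance; AUC at 80 h, loss of signal vs DMSO.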

AR (gene 367) [6] = target: AR (gene 367) (UniProt P10275); test: ACEA_AR_agonist_80hr: ACEA Biosciences xCELLigence Real-Time Cell Analysis on Androgen Receptor Agonism for Proliferation (AID 2283783);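 note: hits increase impedance growth signal above DMSO baseline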
Chain of AR (gene 367) (P10275 whole entry, looked up): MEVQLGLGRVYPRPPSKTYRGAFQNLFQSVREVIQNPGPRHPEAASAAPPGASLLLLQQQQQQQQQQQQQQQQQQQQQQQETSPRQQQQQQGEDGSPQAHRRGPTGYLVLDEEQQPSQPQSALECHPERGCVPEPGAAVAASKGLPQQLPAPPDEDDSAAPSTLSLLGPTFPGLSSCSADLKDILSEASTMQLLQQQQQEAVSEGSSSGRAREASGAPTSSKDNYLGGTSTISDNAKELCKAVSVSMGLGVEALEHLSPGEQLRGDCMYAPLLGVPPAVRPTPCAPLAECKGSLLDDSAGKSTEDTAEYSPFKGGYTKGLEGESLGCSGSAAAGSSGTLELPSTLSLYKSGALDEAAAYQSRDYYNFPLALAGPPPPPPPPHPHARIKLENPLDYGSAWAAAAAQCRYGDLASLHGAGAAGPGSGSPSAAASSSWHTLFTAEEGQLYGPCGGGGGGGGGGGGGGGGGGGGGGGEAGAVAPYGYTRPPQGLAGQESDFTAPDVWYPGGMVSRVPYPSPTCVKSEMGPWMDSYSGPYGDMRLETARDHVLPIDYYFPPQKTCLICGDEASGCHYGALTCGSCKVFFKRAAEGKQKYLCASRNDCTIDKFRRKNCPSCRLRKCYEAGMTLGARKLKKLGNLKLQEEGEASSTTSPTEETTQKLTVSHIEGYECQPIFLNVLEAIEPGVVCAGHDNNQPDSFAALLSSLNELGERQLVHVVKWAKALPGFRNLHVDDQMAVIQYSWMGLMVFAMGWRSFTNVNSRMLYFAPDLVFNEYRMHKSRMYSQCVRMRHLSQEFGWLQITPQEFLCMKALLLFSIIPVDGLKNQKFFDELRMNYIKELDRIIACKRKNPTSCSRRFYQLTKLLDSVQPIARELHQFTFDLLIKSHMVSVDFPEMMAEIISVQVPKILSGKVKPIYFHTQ
Method in brief: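 Real-time cell-growth kinetics were recorded by electrode impedance in 22Rv1 cells exposed to test chemicals up to 100 uM final; the 80 h timepoint served as the readout, fitted upward relative to DMSO controls, in biological duplicate.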

AR (gene 367) [7] = target: AR (gene 367) (UniProt P10275); test: ACEA_AR_antagonist_80hr: ACEA Biosciences xCELLigence Real-Time Cell Analysis on Androgen Receptor Antagonism for Proliferation (AID 2283787);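 note: 22Rv1 human prostate cancer cells with growth followed by electrical impedance; hits lower the impedance growth signal relative to DMSO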
Method in brief: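 Using 22Rv1 cells held in assay medium, we dosed compounds (100 uM maximum final, 1:4 serial, eight points, 0.5% DMSO at top) and recorded cell-electrode impedance; the 80 hr timepoint was analyzed against DMSO.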

[8] = ArunA_NOG_BranchPointsPerNeurite: ArunA Biomedical's Neurite Outgrowth (NOG) Assay for Branch Points Per Neurite (AID 2283759)
Method in brief: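 Automated image analysis traced neurites (processes >10 um) from valid cell bodies after Hoechst and βIII-tubulin staining. hNN cells from H9 embryonic stem cells, 48 h exposure. Fitted bidirectionally against DMSO.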

[9] = ATG_M_06_XSP2: Attagene TRANS-FACTORIAL Multi-Species (XSP2) HepG2 Assay for M06 Transcription Factor (Internal Marker) (AID 2283811);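 note: internal background marker reporter mRNA measured by RT-PCR and capillary electrophoresis; hits are increases in signal above the DMSO baseline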
Method in brief: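 Cells of the human liver line HepG2 carried transfected reporter transcription units and were treated for 24 h. Induced reporter transcripts were detected by fluorescence after RT-PCR and capillary electrophoresis, with activity fitted in the gain direction against DMSO.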

[10] = tested on: turtle Estrogen Receptor (ERa), gene 101933533; test: ATG_trERa_XSP2: Attagene TRANS-FACTORIAL Multi-Species (XSP2) HepG2 Assay for turtle Estrogen Receptor (ERa) (AID 2283812);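 note: actives raise reporter signal above DMSO so AC50 reflects agonist activity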
Method in brief: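 Readout is reporter mRNA quantified by RT-PCR with capillary electrophoresis after 24 h compound exposure, increase relative to DMSO. Uses transiently transfected human HepG2 liver cells carrying a chimeric turtle ERa-Gal4 receptor driving GAL4-UAS reporters.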

Nc1ccc(N)cc1
AC50 [1]: 13.9 µM (active) | outcome [2]: inactive | AC50 [3]: 49.8 µM (active)

CN(C)C(=S)S
outcome [1]: inactive | outcome [2]: inactive | AC50 [4]: 29.2 µM (active)

CCOc1ccc(N)cc1
outcome [1]: inactive | outcome [3]: inactive

O=S1(=O)OC(c2cc(Br)c(O)c(Br)c2)(c2cc(Br)c(O)c(Br)c2)c2ccccc21
AC50 [1]: 32.1 µM (active) | outcome [5]: inactive | outcome [3]: inactive | outcome (AR (gene 367) [6]): inactive | outcome (AR (gene 367) [7]): inactive

COC(=O)Nc1cccc(OC(=O)Nc2cccc(C)c2)c1
AC50 [1]: 9.99 µM (active)

OCCCCO
outcome [2]: inactive

COc1nn(C(=O)NS(=O)(=O)c2ccccc2OC(F)(F)F)c(=O)n1C
outcome [2]: inactive | outcome [3]: inactive

O=[N+]([O-])c1ccccc1O
outcome [2]: inactive | outcome [3]: inactive

N#CCC#N
outcome [1]: inactive | outcome [2]: inactive | outcome [3]: inactive | outcome (AR (gene 367) [6]): inactive | outcome (AR (gene 367) [7]): inactive

N#Cc1cccnc1
outcome [2]: inactive | outcome [3]: inactive

CCCCCCCCCCCCc1cccc(S(=O)(=O)O)c1
outcome [1]: inactive | AC50 [2]: 76.7 µM (active) | AC50 [3]: 83.1 µM (active)

CCCSP(=S)(OCC)Oc1ccc(SC)cc1 (stereo not given)
outcome [1]: inactive | outcome [2]: inactive | outcome [3]: inactive

O=c1nc(O)n(Cl)c(=O)n1Cl
outcome [2]: inactive | outcome [3]: inactive

Cc1cc(Cl)ccc1OC(C)C(=O)O (stereo not given)
outcome [2]: inactive | outcome [3]: inactive

CCOCn1c(-c2ccc(Cl)cc2)c(C#N)c(Br)c1C(F)(F)F
AC50 [2]: 6.93 µM (active) | AC50 [3]: 50 µM (active)

Nc1ncn[nH]1
outcome [8]: inactive | outcome [1]: inactive | outcome [2]: inactive | outcome [3]: inactive

O=c1[nH]c(=O)n(Cl)c(=O)n1Cl
outcome [1]: inactive | outcome [2]: inactive | outcome [3]: inactive

Clc1cccc(Cl)c1Cl
outcome [2]: inactive | outcome [5]: inactive

CCOP(=S)(OCC)SCS(=O)(=O)C(C)(C)C
outcome [1]: inactive | outcome [3]: inactive

O=C1c2ccccc2C(=O)C1C(=O)C(c1ccccc1)c1ccc(Cl)cc1 (stereo not given)
outcome [1]: inactive | AC50 [2]: 26.7 µM (active) | AC50 [5]: 24.6 µM (active) | AC50 [3]: 33 µM (active) | outcome (AR (gene 367) [6]): inactive | AC50 (AR (gene 367) [7]): 25 µM (active)

CC(O)(CS(=O)(=O)c1ccc(F)cc1)C(=O)Nc1ccc(C#N)c(C(F)(F)F)c1 (stereo not given)
AC50 [2]: 44 µM (active) | outcome [2]: inactive | outcome [3]: inactive | outcome [9]: inactive | outcome [10]: inactive

O=C(CBr)c1ccc(O)cc1
outcome [1]: inactive | outcome [3]: inactive

CCCCCCCCCCCCN(C)C
outcome [2]: inactive | outcome [3]: inactive

O=C(NC(=O)c1c(F)cccc1F)Nc1ccc(Cl)cc1
outcome [1]: inactive | outcome [3]: inactive

Clc1cccc(Cl)c1
outcome [2]: inactive | outcome [3]: inactive

CCOP(=S)(OCC)O/N=C(\C#N)c1ccccc1
AC50 [1]: 70 µM (active) | outcome [2]: inactive | outcome [9]: inactive | AC50 [10]: 7.97 µM (active) and 2.27 µM (active)

C=CC(Cl)CCl (stereo not given)
outcome [2]: inactive | AC50 [5]: 4.53 µM (active) | outcome (AR (gene 367) [6]): inactive | outcome (AR (gene 367) [7]): inactive

CN(N=O)C(N)=O
outcome [1]: inactive

CCN(CCO)CCO
outcome [2]: inactive | outcome [3]: inactive

CCC[CH2][Sn]([Cl])([Cl])[CH2]CCC
AC50 [2]: 4.16 µM (active) | AC50 [3]: 1.09 µM (active)

O=[N+]([O-])c1ccc(Cl)c([N+](=O)[O-])c1
AC50 [2]: 22.3 µM (active) | AC50 [3]: 1.55 µM (active) | outcome (AR (gene 367) [6]): inactive | AC50 [4]: 16.5 µM (active) | AC50 (AR (gene 367) [7]): 24.8 µM (active)

O=C(CCl)Nc1ccccc1
outcome [1]: inactive | AC50 [2]: 24.5 µM (active) | AC50 [5]: 12.7 µM (active) | AC50 [3]: 10.8 µM (active) | outcome (AR (gene 367) [6]): inactive | AC50 (AR (gene 367) [7]): 16.6 µM (active)

O=C(O)C1(c2ccc3c(c2)OC[C@H](Cc2ccc(-c4ccccc4)cc2)[C@H]3O)CCCC1
AC50 [1]: 85.2 µM (active) | AC50 [2]: 34.6 µM (active) | AC50 [3]: 78.3 µM (active)

CC(C)N(C(=O)CCl)c1ccccc1
AC50 [2]: 24.2 µM (active) | AC50 [3]: 18.5 µM (active) | outcome (AR (gene 367) [6]): inactive

COc1ccc(N)cc1
outcome [1]: inactive | outcome [2]: inactive | AC50 [3]: 52 µM (active) | outcome [3]: inactive

N#CS
outcome [1]: inactive | outcome [2]: inactive | outcome [3]: inactive

CCCCCCCCCCCCOS(=O)(=O)O
outcome [1]: inactive | AC50 [2]: 77.7 µM (active) | AC50 [3]: 71.3 µM (active)

O=C(O)COc1ccc(Cl)cc1
outcome [2]: inactive | outcome [3]: inactive

CC(C)(C)c1ccccc1O
outcome [1]: inactive | outcome [2]: inactive | AC50 [3]: 81.5 µM (active)

COc1ccccc1N
outcome [1]: inactive | outcome [2]: inactive | outcome [3]: inactive

CC(C)O.CC(C)O.OCCN(CCO)CCO.OCCN(CCO)CCO.[Ti]
outcome [4]: inactive

COCCl
outcome [10]: inactive

Oc1cc(Cl)c(Cl)cc1Cl
AC50 [10]: 13 µM (active) and 6.06 µM (active)

O=C(N[C@H]1CN2CCC1CC2)c1ccc2c(c1)OCCO2
outcome (AR (gene 367) [6]): inactive | outcome (AR (gene 367) [7]): inactive

O=C(O)COc1cc(Cl)c(Cl)cc1Cl
outcome (AR (gene 367) [6]): inactive

OCCN(CCO)CCO
outcome [4]: inactive

N#CCCC(Br)(C#N)CBr (stereo not given)
AC50 [4]: 95.3 µM (active)

[Cl][Sn]([c]1ccccc1)([c]1ccccc1)[c]1ccccc1
outcome [9]: inactive

From PubChem BioAssay (EPA / NIEHS)
